Our source for the inhibition values is PubChem BioAssay AID652257 (The Scripps Research Institute Molecular Screening Center, 2013).

Structures are written as SMILES. The campaign covered roughly 370,000 compounds. About 4,800 (1.3%) were called active. This is one part of a sample in which actives are shown more often than they occur. Values without a mark were called inactive.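 How the source made its calls: active means inhibition above about 21% made by adding two undisclosed values (limit read from the data); inactive means the rest.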

Chain of Protein arginine N-methyltransferase 1 (Homo sapiens) (Q99873 whole entry, looked up): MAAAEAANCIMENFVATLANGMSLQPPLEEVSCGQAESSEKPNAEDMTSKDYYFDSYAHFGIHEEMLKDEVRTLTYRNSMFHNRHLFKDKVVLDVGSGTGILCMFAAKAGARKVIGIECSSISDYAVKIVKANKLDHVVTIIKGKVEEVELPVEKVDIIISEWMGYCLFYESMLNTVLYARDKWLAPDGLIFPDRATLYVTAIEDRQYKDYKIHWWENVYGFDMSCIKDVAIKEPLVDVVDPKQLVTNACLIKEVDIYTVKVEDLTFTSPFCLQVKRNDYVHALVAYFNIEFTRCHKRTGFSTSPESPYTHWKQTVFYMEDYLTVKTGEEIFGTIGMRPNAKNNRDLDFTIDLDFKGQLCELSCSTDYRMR

This test has as its target Protein arginine N-methyltransferase 1 (Homo sapiens) (UniProt Q99873). Briefly: PRMT1 methyltransferase inhibitors, primary screen, biochemical, fluorescence polarization (AID 652257). As to conditions: recombinant PRMT1, activity-based probe fluorescence polarization; at 2.79 µM; stronger effect = higher value.
For `O=C(NCCCN1CCN(c2ccc(F)cc2)CC1)Nc1ccc([N+](=O)[O-])cc1`, the inhibition (commonly the drop in the measured response relative to a control, in per cent) was -0.66%.
Regarding `CCC(C)(C)NC(=O)C(c1cccc(OC)c1OC)N(CC(C)C)C(=O)CCC(=O)Nc1cc(C)on1` (stereo not given), the inhibition is -2.2%.
Under `Cc1ccc(S(=O)(=O)C2(S(=O)(=O)c3ccc(C)cc3)CCCC2)cc1` stands 1.95%; under `COc1ccc(CCNCc2c(-c3ccccc3)n(C)c3ccccc23)cc1`, 2.67%.
Consider `COC(=O)C1CN(CC(C)C)CCS(=O)(=O)N1Cc1ccc(C)cc1` (stereo not given), for which the inhibition is 6.76%.
Take `CC(=NC1CCN(Cc2ccccc2)CC1)c1c(O)[nH]c(=O)[nH]c1=O`: the inhibition was 1.82%.
As to `O=C(CSc1nnc(-c2ccccn2)n1-c1ccccc1)Nc1ccc2cn[nH]c2c1`, the inhibition is 1.03%.
For the compound `CCOC(=O)[C@]12CCCCC/C=C\1N(Cc1ccc(OC)cc1)C(=O)[C@H]2CC(=O)N1CCOCC1`, the inhibition is 0.54%.
Turning to `COc1ccccc1S(=O)(=O)c1c(C)cc(C)[nH]c1=O`, the inhibition was -5.06%.
`Cc1ccc(NC(=O)c2cc(C)nn2-c2ccccc2)c(C)c1`: the inhibition was -2.87%.
As for `Cc1cc(NS(=O)(=O)c2ccc(NC(=S)NC(=O)c3ccc(F)cc3Cl)cc2)no1`, the inhibition was -2.11%.
In the case of `CC(=O)N(c1ccc2oc(=O)sc2c1)S(=O)(=O)c1ccc(C)cc1`, the inhibition was 86% (active).
For `CCCn1c(C(O)c2cc(OC)ccc2OC)nc2ccccc21` (stereo not given), the inhibition was 23.1% (active).
Under `COC(=O)c1cccc(Cn2ccc3ccc(-c4ccc5ccn(C(=O)C6CCCCC6)c5c4)cc32)c1` stands 3.39%; under `Cc1c(C(C)CCCO)oc(=O)c2c1Oc1c(C)c(C(C)C[C@@H](C)O)oc(=O)c1C2` (stereo not given in full), 1.8%; under `Nc1scc[n+]1Cc1cccc2cccnc12`, -6.71%.
Take `Cc1ccc(C(=O)N(Cc2ccccn2)CC2CCCO2)cc1` (stereo not given): the inhibition is -2.09%.
On to `CC(C)OC(=O)c1cc(NC(=O)C2C3CCC(O3)C2C(=O)O)cc(C(=O)OC(C)C)c1` (stereo not given), for which the inhibition was -2.71%.
`CCn1c(=O)n2n(c1=O)[C@@]1(C=C3CCCC[C@H]32)N=C(NC(=O)c2ccccc2)N(Cc2ccccc2)[C@H]1Cc1ccccc1`: the inhibition is -0.64%.
In the case of `CNc1cncc(-c2ccc(NS(C)(=O)=O)cc2)n1`, the inhibition was 4.53%.
Regarding `CN1CCN(C(=O)c2cnn(-c3ccccc3)c2NC(=O)c2ccc([N+](=O)[O-])cc2)CC1`, the inhibition was 4.06%.
For the compound `O=C1CC(N2CCN(c3ccc(F)cc3)CC2)C(=O)N1c1ccccc1` (stereo not given), the inhibition is 21.5% (active).
With `COc1cccc(N(C)C(=O)[C@@H](C)[C@@H](O)c2ccc3ccccc3c2)c1`, the inhibition was -1.81%.
For `COc1cc(C2CC(=O)N3CN(Cc4ccccc4)CSC3=C2C#N)ccc1OCc1ccccc1` (stereo not given), the inhibition was 38.8% (active).
For the compound `CC(=O)Nc1cccc(-c2cc(NC=O)c3ncc(-c4ccc(F)c(Cl)c4)n3c2)c1`, the inhibition was 2.68%.
With `CCCNC(=O)C1CC(=O)N(c2ccc(OCc3ccccc3)cc2)C1` (stereo not given), the inhibition was -0.86%.
As for `N#C/C(=C\c1ccccc1)c1n[nH]c(Cn2cncn2)n1`, the inhibition was -3.96%.
As for `CCN(CC)S(=O)(=O)c1cccc(NC(=O)c2ccc(S(=O)(=O)N3CCCC3)cc2)c1`, the inhibition was 2.8%.
Regarding `N#Cc1ccccc1OC[C@@H](O)CN1CCC(C(O)(c2ccccc2)c2ccccc2)CC1`, the inhibition was -3.45%.
As for `CC(=O)N1CC(C)c2scc(C)[n+]2-c2ccccc21` (stereo not given), the inhibition was 53.9% (active).
On to `CCN(CC)c1ccc2oc(=O)c(C)nc2c1`, for which the inhibition is 46.6% (active).
`C/C(=N/Nc1nc(-c2ccccc2)c(CC(=O)O)s1)c1ccccc1`: the inhibition was 23.7% (active).
Consider `Clc1ccc(-n2c(COc3ccccc3)nnc2SCc2nc3ccccc3[nH]2)cc1`, for which the inhibition was 4.16%.
Under `O=C(OC12CCCN(C1)/C(=C/c1cccnc1)C2)C1CCCC1` (stereo not given) stands 0.1%.
For the compound `CC(NC(=S)NC1CCCCC1)C(c1ccccc1)N1CCOCC1` (stereo not given), the inhibition is 0.42%.
On to `O=C(COC(=O)c1ccccc1SCC(=O)N1CCCC1)Nc1ccccc1OC(F)F`, for which the inhibition was 2.04%.
In the case of `Oc1c(C=Nc2cccc3nsnc23)ccc2ccccc12`, the inhibition is 27.2% (active).
`CC(C(=O)Nc1ccc(O)c(C(=O)O)c1)N1C(=O)/C(=C/c2cccs2)SC1=S` (stereo not given): the inhibition was 26.4% (active).
Under `O=C(Nc1ccc(Cl)cc1)Nc1ccc(Oc2cccnc2)nc1` stands 1.37%; under `N#CCC[C@H]1CC[C@]2(CCCN(Cc3ccc(Cl)cc3)C2)O1`, 1.93%.
With `C=CS(=O)(=O)N(Cc1nnn(Cc2ccccc2)c1Br)[C@H](C(=O)OC)C(C)C`, the inhibition is -6.2%.
For `O=C(N/N=C/C=C/c1ccco1)c1cccs1`, the inhibition was 17.1%.
Then `O=C(NC(=S)N1CCN(Cc2ccccc2)CC1)c1ccccc1`, with 0.22%.
`N#CCC(=O)NC(=O)NCC1CC1`: the inhibition is 1.85%.
For `Cc1cccc(NC(=O)CSc2nc3c(c(=O)[nH]2)CCCC3)c1C`, the inhibition is -0.58%.
On to `O=C(CSc1nc2sc3c(c2c(=O)n1-c1ccccc1)CCCC3)NN=Cc1ccc(OCc2ccccc2)cc1`, for which the inhibition was 0.97%.
In the case of `Cc1cccnc1NC(=O)Cn1c(=O)oc2ccccc21`, the inhibition was 5.97%.
For `O=C1CC(Sc2ncn[nH]2)C(=O)N1c1ccccc1` (stereo not given), the inhibition was 60.4% (active).
Regarding `COc1cccc(Cn2cc(COC(=O)Nc3ccc(F)cc3)nn2)c1`, the inhibition was 0.72%.
Take `CCOC(=O)N1CCN(C(=O)C[C@@H]2C(=O)N(CCc3ccc(Cl)cc3)C3=CCCC[C@]32C(=O)OCC)CC1`: the inhibition was 0.68%.
For the compound `Oc1c(C(c2cccs2)N2CCN(c3ccc(F)cc3)CC2)sc2ncnn12` (stereo not given), the inhibition was -2.78%.
As for `COc1cc(C(=O)Nc2cc(C(F)(F)F)ccc2N2CCOCC2)ccc1O`, the inhibition is -2.71%.
In the case of `Cc1ccc(C(c2sc3nc(C)nn3c2O)N2CCN(c3ccccc3)CC2)cc1` (stereo not given), the inhibition is -1.11%.
Take `C=CCN1C(=O)[C@@H](CC(=O)NCCCOCCCC)[C@]2(C(=O)OCC)CCCCC/C=C/12`: the inhibition was 2.37%.
Under `CC(C)n1c(-c2ccncc2)n[nH]c1=S` stands -2.82%; under `CCc1c(C)c2ccc(OC3CCCCC3=O)cc2oc1=O` (stereo not given), -0.12%.
Take `COc1cc(NC(=O)C2=CC(c3ccco3)=NS(=O)(=O)N2C)cc(OC)c1OC`: the inhibition was 1.92%.
As for `Cc1ccccc1-c1ccc2c(c1)O[C@@H](CN(C)Cc1ccc(C(=O)O)cc1)[C@@H](C)CN([C@H](C)CO)S2(=O)=O`, the inhibition is -1.8%.
Under `CN(C)S(=O)(=O)c1cccc(C(=O)N/N=C\c2ccco2)c1` stands -2.34%; under `Cc1ccccc1NC(=O)C1CCN(c2ncccn2)CC1`, 8.54%.
Then `CCCn1c(C)cc(-c2csc(NC(=O)CCc3nc4ccccc4c(=O)[nH]3)n2)c1C`, with 9.77%; and `CC1=C(C(=O)N(C)C)CC(CC(=O)NCCN2CCOCC2)C(=O)N1Cc1ccccc1` (stereo not given), with -1.74%; and `CN(CCOc1ccccc1)Cc1nc2cc(Cl)ccc2c(=O)[nH]1`, with 2.3%.
Take `O=C(COc1ccc([N+](=O)[O-])cc1Cl)Nc1ccc2[nH]c(=O)[nH]c2c1`: the inhibition is 1.93%.
Take `COc1ccc(N2C(=O)CC(Nc3ccc(F)cc3)C2=O)c([N+](=O)[O-])c1` (stereo not given): the inhibition was 2%.
Under `Oc1ccc(/C=C/c2c(F)cccc2F)c2cccnc12` stands -1.47%.
As to `CC(=O)N1CCCc2cc(S(=O)(=O)N3CCCC(C(=O)N4CCN(c5cccc(Cl)c5)CC4)C3)ccc21` (stereo not given), the inhibition was -1.42%.
For the compound `C[C@H](C(=O)N(C)c1ccccc1)[C@@H](O)c1ccc(Cl)cc1`, the inhibition was -4.72%.
`Cc1cc(=O)[nH]c(=S)[nH]1`: the inhibition was 107% (active).
Then `O=C(CN1CCN(c2ccc(O)cc2)CC1)NC1CCCc2ccccc21` (stereo not given), with 26.1% (active).
Take `Cc1cccc(C(=O)Nc2c(-c3ccc(F)cc3)nc3ncccn23)c1`: the inhibition is 1.66%.
For `CCN(CC)C(=O)CSc1nnc(CNc2ccc(F)cc2)n1Cc1ccco1`, the inhibition was 10.1%.
As for `Cc1ccc(CSCC(N)C(=O)O)cc1` (stereo not given), the inhibition was 0.39%.
With `Cc1ccccc1CS(=O)(=O)Cc1ccc(C(=O)Nc2ccc(Cl)cc2)o1`, the inhibition is 5.39%.
With `COc1ccc(C(=O)OCC(=O)Nc2ccc3[nH]c(=O)[nH]c3c2)c(OC)c1OC`, the inhibition is 3.04%.
Under `Cc1ccc(NC2(C#N)C(=O)Nc3ccccc32)cc1` (stereo not given) stands -2.14%; under `Cc1nnc(SCCCCSc2nnc(C)c(=O)[nH]2)[nH]c1=O`, 2.02%; under `O=C(O)C(CCc1ccccn1)c1ccccc1` (stereo not given), 0.25%.
`Nc1nc(CC(=O)CSc2ccc(Cl)cc2)nc(Nc2ccc(F)cc2)n1`: the inhibition is -4.39%.
On to `O=C(O)CCn1c(O)c(C=C2N=c3ccccc3=N2)sc1=S`, for which the inhibition was 29.5% (active).
On to `C=CCN1[C@@H](Cc2ccccc2)COc2cccc(N3CCSCC3)c2S1(=O)=O`, for which the inhibition is 2.18%.
Under `Cc1ccc(Cn2c(C)nc3c(c2=O)c2nc4ccccc4nc2n3Cc2ccco2)cc1` stands 24.6% (active); under `COc1cccc(N2C(=O)CC(N3CCN(S(=O)(=O)c4ccccc4)CC3)C2=O)c1` (stereo not given), 4.31%; under `COc1ccccc1-n1c(SCC(=O)Nc2ccc(Cl)cc2)nc(O)c(Cc2ccccc2)c1=O`, 34.5% (active).
As for `COc1ccc(N(CC(=O)N2CCOCC2)S(=O)(=O)c2ccccc2)cc1Cl`, the inhibition is 3.25%.
As for `O=S1(=O)c2ccc(N3CCN(Cc4ccccc4F)CC3)cc2Oc2ccccc2CN1Cc1cn(Cc2ccc(Cl)cc2)nn1`, the inhibition is -3.79%.
For the compound `Cc1ccc(NC(=O)Cn2sc3ccccc3c2=O)cc1`, the inhibition is 91.8% (active).
Take `O=C(NCc1ccccc1)[C@@H]1CCCN1C(=O)[C@H]1CCCN1C(=O)c1cccc(Cl)c1`: the inhibition was -3.52%.
Consider `COCCN1C(=O)C(=O)/C(=C(/O)c2ccc(S(=O)(=O)N3CCOCC3)cc2)C1c1ccc(OC)c(OC)c1` (stereo not given), for which the inhibition is 4.25%.
`O=C(O)c1ccccc1CSc1nc2ccccc2s1`: the inhibition was 40.8% (active).
